# Results reported in PubChem BioAssay AID1159580 (chemical genetic matrix, 2015).
# Where “and” joins values, the source holds several entries; their conditions need not be identical. Identical values can stand only once. The whole screen tested about 5,500 compounds, of which about 2,000 (36%) were called active. About 18% were inconclusive and are not listed. The list shows a part of the results. A number with no mark means an inactive call. Cut-off read from the data, not from the text of the source: active = normalized growth mostly below about 0.91 (no sharp cut-off); inconclusive = no clear call, values can overlap the other calls; inactive = mostly above about 0.92.
# Test: chemical genetic growth profiling, strain panel (AID 1159580);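 note: tested at 20 µM; growth read once vehicle control cultures reached saturation at 30 °C; 1 = growth at the plate median or of vehicle wells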
# Details: S. cerevisiae deletion strains, growth OD
smiles,measurement,setting,value
C=C(C)c1cc2cc(C(C)=O)c(O)cc2o1,normalized growth,"locus YAL013W, strain DEP1, stronger effect = lower value",0.948
same,normalized growth,"locus YAL021C, strain ccr4, stronger effect = lower value",0.981
same,normalized growth,"locus YAL026C, strain drs2, stronger effect = lower value",0.985
same,normalized growth,"locus YAL030W, strain snc1, stronger effect = lower value",0.974
same,normalized growth,"locus YBL061C, strain skt5, stronger effect = lower value",0.97
same,normalized growth,"locus YBR009C, strain hhf1, stronger effect = lower value",0.927
same,normalized growth,"locus YBR021W, strain FUR4, stronger effect = lower value",1.11
same,normalized growth,"locus YBR023C, strain chs3, stronger effect = lower value",0.94
same,normalized growth,"locus YBR171W, strain sec66, stronger effect = lower value",0.952
same,normalized growth,"locus YBR229C, strain ROT2, stronger effect = lower value",0.91 (active)
same,normalized growth,"locus YBR231C, strain swc5, stronger effect = lower value",0.961
same,normalized growth,"locus YBR279W, strain paf1, stronger effect = lower value",0.966
same,normalized growth,"locus YCL011C, strain gbp2, stronger effect = lower value",0.943
same,normalized growth,"locus YCL016C, strain dcc1, stronger effect = lower value",0.921
same,normalized growth,"locus YCL029C, strain bik1, stronger effect = lower value",0.961
same,normalized growth,"locus YCL069W, strain vba3, stronger effect = lower value",0.964
same,normalized growth,"locus YCR088W, strain abp1, stronger effect = lower value",0.965
same,normalized growth,"locus YDL005C, strain med2, stronger effect = lower value",0.991
same,normalized growth,"locus YDL035C, strain GPR1, stronger effect = lower value",0.93
same,normalized growth,"locus YDL040C, strain nat1, stronger effect = lower value",0.974
same,normalized growth,"locus YDL074C, strain BRE1, stronger effect = lower value",0.924
same,normalized growth,"locus YDL101C, strain DUN1, stronger effect = lower value",0.959
same,normalized growth,"locus YDL185W, strain tfp1, stronger effect = lower value",0.895 (active)
same,normalized growth,"locus YDL192W, strain arf1, stronger effect = lower value",0.893 (active)
same,normalized growth,"locus YDR001C, strain nth1, stronger effect = lower value",0.972
same,normalized growth,"locus YDR069C, strain doa4, stronger effect = lower value",0.998
same,normalized growth,"locus YDR101C, strain arx1, stronger effect = lower value",0.873 (active)
same,normalized growth,"locus YDR137W, strain rgp1, stronger effect = lower value",0.854
same,normalized growth,"locus YDR150W, strain NUM1, stronger effect = lower value",0.965
same,normalized growth,"locus YDR159W, strain sac3, stronger effect = lower value",0.992
same,normalized growth,"locus YDR162C, strain NBP2, stronger effect = lower value",0.926
same,normalized growth,"locus YDR195W, strain ref2",1.2 [resistant] (active)
same,normalized growth,"locus YDR297W, strain sur2, stronger effect = lower value",0.991
same,normalized growth,"locus YDR318W, strain mcm21, stronger effect = lower value",0.928
same,normalized growth,"locus YDR334W, strain swr1, stronger effect = lower value",0.983
same,normalized growth,"locus YDR335W, strain msn5, stronger effect = lower value",0.965
same,normalized growth,"locus YDR388W, stronger effect = lower value",0.947
same,normalized growth,"locus YDR392W, strain spt3, stronger effect = lower value",0.672 (active)
same,normalized growth,"locus YDR502C, strain sam2, stronger effect = lower value",0.968
same,normalized growth,"locus YEL003W, strain gim4, stronger effect = lower value",0.973
same,normalized growth,"locus YEL037C, strain rad23, stronger effect = lower value",0.979
same,normalized growth,"locus YEL061C, strain CIN8 (second series), stronger effect = lower value",0.958
same,normalized growth,"locus YEL061C, strain CIN8, stronger effect = lower value",0.94
same,normalized growth,"locus YER015W, strain faa2, stronger effect = lower value",0.958
same,normalized growth,"locus YER016W, strain bim1, stronger effect = lower value",0.975
same,normalized growth,"locus YER110C, stronger effect = lower value",0.894 (active)
same,normalized growth,"locus YER111C, strain swi4, stronger effect = lower value",0.97
same,normalized growth,"locus YER155C, strain BEM2 (second series), stronger effect = lower value",0.615 (active)
same,normalized growth,"locus YER155C, strain BEM2, stronger effect = lower value",0.967
same,normalized growth,"locus YER167W, strain BCK2, stronger effect = lower value",0.904
same,normalized growth,"locus YFR010W, strain ubp6, stronger effect = lower value",1
same,normalized growth,"locus YGL078C, strain dbp3, stronger effect = lower value",0.962
same,normalized growth,"locus YGL086W, strain mad1, stronger effect = lower value",0.928 (active)
same,normalized growth,"locus YGL167C, strain pmr1, stronger effect = lower value",0.956
same,normalized growth,"locus YGL173C, strain kem1, stronger effect = lower value",0.971
same,normalized growth,"locus YGL227W, strain vid30, stronger effect = lower value",0.967
same,normalized growth,"locus YGL240W, strain doc1, stronger effect = lower value",0.829 (active)
same,normalized growth,"locus YGL248W, strain PDE1, stronger effect = lower value",0.967
same,normalized growth,"locus YGL253W, strain hxk2, stronger effect = lower value",0.977
same,normalized growth,"locus YGR135W, strain pre9, stronger effect = lower value",0.971
same,normalized growth,"locus YGR252W, strain gcn5, stronger effect = lower value",0.916
same,normalized growth,"locus YHR013C, strain ard1, stronger effect = lower value",0.94
same,normalized growth,"locus YHR027C, strain rpn1, stronger effect = lower value",0.992
same,normalized growth,"locus YHR030C, strain SLT2, stronger effect = lower value",0.954 and 0.925
same,normalized growth,"locus YHR079C, strain IRE1 (second series), stronger effect = lower value",0.93
same,normalized growth,"locus YHR079C, strain IRE1, stronger effect = lower value",0.909
same,normalized growth,"locus YHR094C, strain hxt1, stronger effect = lower value",0.917 (active)
same,normalized growth,"locus YHR129C, strain ARP1, stronger effect = lower value",0.953
same,normalized growth,"locus YHR142W, strain chs7, stronger effect = lower value",0.907
same,normalized growth,"locus YHR200W, strain rpn10, stronger effect = lower value",0.883 (active)
same,normalized growth,"locus YIL066C, strain RNR3, stronger effect = lower value",0.919
same,normalized growth,"locus YIL073C, strain SPO22, stronger effect = lower value",0.899
same,normalized growth,"locus YIL125W, strain kgd1, stronger effect = lower value",0.934
same,normalized growth,"locus YIR030C, strain dcg1, stronger effect = lower value",0.929
same,normalized growth,"locus YJL092W, strain hpr5, stronger effect = lower value",0.973
same,normalized growth,"locus YJL095W, strain BCK1 (second series), stronger effect = lower value",0.974
same,normalized growth,"locus YJL095W, strain BCK1, stronger effect = lower value",0.95 and 0.932
same,normalized growth,"locus YJL115W, strain asf1, stronger effect = lower value",0.983
same,normalized growth,"locus YJL129C, strain trk1, stronger effect = lower value",0.926
same,normalized growth,"locus YJL134W, strain LCB3, stronger effect = lower value",0.951
same,normalized growth,"locus YJL154C, strain vps35, stronger effect = lower value",0.983
same,normalized growth,"locus YJL164C, strain tpk1, stronger effect = lower value",0.932
same,normalized growth,"locus YJL166W, strain qcr8, stronger effect = lower value",0.945
same,normalized growth,"locus YJL168C, strain set2, stronger effect = lower value",0.929 (active)
same,normalized growth,"locus YJL187C, strain SWE1 (second series), stronger effect = lower value",0.958
